Compound activity as filed in PubChem BioAssay.
Sampled rows, rich in hits. Any-hit rate of the full collection: about 12%.
Pf growth 48h: Primary qHTS for delayed death inhibitors of the malarial parasite plastid, 48 hour incubation; P. falciparum luciferase growth in erythrocytes, 48 h; Potency, µM (series often up to 28.7 µM), without a hit: at the highest dose activity change, negative = inhibition, actives largely listed as inhibitors; 310,000 compounds, 5.9% hits; AID 504832, 2011; also: % is scaled to controls: 0 for no effect and ±100 for the full control effect
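First compound was added to culture medium, then infected red cells at 0.1% parasitemia and 2% hematocrit (final). After incubation at 37 C under 5% CO2, luciferase detection reagent was dispensed and light output recorded.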
SARS PLpro yeast: qHTS of Yeast-based Assay for SARS-CoV PLP. Potency, µM (highest dose often 32.9 µM), without a hit: at the top dose activity, positive = growth rescue, hits mostly activators. S. cerevisiae expressing SARS-CoV PLpro, growth rescue. 330,000 compounds, 0.19% hits; calls by dose curve; also: 0% is about no effect; nearly all actives have a fitted effect of over 55% in size
Sm TGR block: qHTS Assay for the Inhibitors of Schistosoma Mansoni Peroxiredoxins; purified TGR, DTNB reduction, TNB absorbance 405 nm; Potency, µM (series often up to 114 µM), inactives show at the top dose activity change, negative = inhibition, hits mostly inhibitors; 360,000 compounds, 3% hits; AID 485364, 2010; Schistosoma mansoni thioredoxin glutathione reductase (TGR), Q962Y6; also: % is scaled to controls: 0 for no effect and ±100 for the full control effect; nearly all actives have a fitted effect of over 60% in size
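Kinetic colorimetric format: TGR-catalysed, NADPH-driven DTNB reduction monitored via TNB absorbance. Enzyme dispensed at 20 nM; compound exposure 15 min at room temperature before reaction start.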
Pf growth 96h: Primary qHTS for delayed death inhibitors of the malarial parasite plastid, 96 hour incubation. P. falciparum luciferase reporter growth, 96 h. Potency, µM (doses to about 28.7 µM), for inactives: at the highest dose activity change, negative = inhibition, hits mostly inhibitors. 320,000 compounds, 6.9% hits. AID 504834, 2011; also: % is scaled to controls: 0 for no effect and ±100 for the full control effect
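Luminescence readout: decreased luciferase signal marks inhibited growth of reporter-expressing P. falciparum in infected red cells (2% hematocrit, 0.05% parasitemia final), exposed to compound two generations (96 h, 37 C, 5% CO2).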
Starred values were filed as active, the others as inactive; ? = inconclusive; . = not tested or not shown; [ ] = another dose, or the depositor's remark. Unless noted, calls follow the shape of the dose curve; as a rule, active = well fitted curve in the direction sought with a large enough effect; inconclusive = small, poorly fitted or top-dose-only effect, or another doubt; inactive = no such curve, though single readings can be large; an effect the other way counts as inactive or inconclusive. Potency is read from the fitted curve at half-maximal effect.

SMILES	Pf growth 48h	SARS PLpro yeast	Sm TGR block	Pf growth 96h
CN(C)C(=O)c1ccc(NC(=O)COc2cccc3c2OC(C)(C)C3)cc1	?	-2%	-17%	4%
CCN(CC)S(=O)(=O)c1ccc(NC2c3ccccc3C(=O)N2Cc2ccco2)cc1 (stereo not drawn)	.	-7%	22µM*	?
CC1CCN(C(C(=O)NC2CCCCC2)c2cc3c(cc2[N+](=O)[O-])OCO3)CC1 (stereo not drawn)	9.3µM*	-42%	-10%	51%
Cc1ccc(CN2CCNC(=O)C2CC(=O)N(Cc2c(C)nn(C)c2C)C2CC2)o1 (stereo not drawn)	39%	0%	32µM*	13%
Cc1cnc(C(=O)O)c[n+]1[O-]	-9%	.	.	-10%
Clc1ccc2c(NCc3ccccn3)ccnc2c1	0.66µM*	0%	8%	0.47µM*
Cc1ccc(NC(=O)C2CCCN(S(=O)(=O)c3ccc4c(c3)CCCC(=O)N4)C2)cc1Cl (stereo not drawn)	.	.	2%	.
COc1ccc(Nc2nc(Nc3ccc(OC)cc3OC)nc(N3CCOCC3)n2)c(OC)c1	.	.	-4%	.
COC(=O)c1cc(C)sc1NC(=O)CN1CCN(C(=O)C2CCCO2)CC1 (stereo not drawn)	23%	3%	-20%	21%
O=C(CSc1nnc2ccc(-c3ccncc3)nn12)Nc1ccc(F)cc1	12µM*	1%	-14%	?
C[C@H](NC(=O)CCCOc1ccc(Cl)cc1Cl)c1nnc2ccccn12	13%	-4%	-15%	33%
Cn1c(-c2ccc([N+](=O)[O-])cc2)nc2ccccc21	36%	-1%	.	26%
CCCCCCCCCCCCCCCCCC[N+](C)(C)CCC[Si](OC)(OC)OC	-12%	.	.	-2%
CCOC(=O)C1=C(C)N=c2s/c(=C/c3cccc([N+](=O)[O-])c3O)c(=O)n2C1c1ccccc1 (stereo not drawn)	?	1%	-32%	-17%
O=C(c1cnn2c(C(F)(F)F)cc(-c3ccccc3)nc12)N1CCC2(CC1)OCCO2	.	4%	4%	15µM*
CCN(CC)CCNc1nc(-c2ccccc2)c2c(c1C#N)CC(C)(C)OC2	.	-4%	0%	8.3µM*
O=C(NCC1CCCN1S(=O)(=O)c1cccs1)c1cccc(Cl)c1 (stereo not drawn)	?	1%	-12%	-8%
O=C(Nc1ccc(S(=O)(=O)Nc2ccccc2)cc1)N1CCCC1	.	.	3%	.
CCOc1ccc(CN(C)CC(O)COC(c2ccc(OC)cc2)c2ccc(OC)cc2)cc1 (stereo not drawn)	10µM*	0%	0%	10µM*
CCN(CC)S(=O)(=O)c1ccc(OCC(=O)NCc2ccco2)cc1	3%	0%	22µM*	-13%
O=C(NCc1ccco1)c1ccccc1NS(=O)(=O)c1cccs1	8%	-14%	?	?
CCc1cccc(Nc2cc(C)nc3nc(C)nn23)c1	5.2µM*	12%	2%	8.3µM*
O=c1cc(CSc2nnc(-c3cccnc3)n2-c2ccccc2F)nc2sccn12	-12%	2%	9%	9%
COc1ccc(NC2=NC3(CCCCC3)N=C(N)N2)cc1	0.93µM*	1%	5%	?
COc1ccc(C(C(=O)NC2CCCC2)N(C(=O)c2snc(-c3ccc(F)cc3)c2N)c2ccc(OC)cc2)cc1 (stereo not drawn)	?	1%	3%	5.2µM*
SMILES	Pf growth 48h	SARS PLpro yeast	Sm TGR block	Pf growth 96h
N#CCC(=O)Nc1ccc(C(=O)NCC2(N3CCOCC3)CCCCC2)cc1	12µM*	-2%	7%	10µM*
COc1ccc(C2CC(=O)c3cc(-c4nc(-c5cccc([N+](=O)[O-])c5)cs4)c(=O)n(-c4ccccc4C)c3C2)cc1 (stereo not drawn)	.	.	-12%	.
CCc1c(C)c(C#N)c2nc3ccccc3n2c1Nc1cccc(C(F)(F)F)c1	.	.	2%	.
Cc1cc(C)c2c(N)c(-c3nnc(SCc4ccc(Cl)cc4)n3C)sc2n1	-4%	0%	10%	21%
Oc1ccc(Br)cc1-c1cc(-c2ccccc2Cl)[nH]n1	2.9µM*	0%	11%	4.1µM*
COc1ccccc1C(OC(=O)c1cccs1)C(=O)NCc1ccco1 (stereo not drawn)	?	1%	13µM*	-2%
CC1CC(NC(=O)c2cc3c(=O)n4ccccc4nc3n2C)CC(C)(C)C1 (stereo not drawn)	12µM*	10%	11%	0%
O=[N+]([O-])c1ccc(N2CCCC2)nc1	42%	-1%	6%	39%
CC1C(=NO)C(C)C(c2ccc(N(C)C)cc2)NC1c1ccc(N(C)C)cc1 (stereo not drawn)	?	-1%	-2%	1.9µM*
CCOc1ccc(NC(=O)c2ccc(N)cc2)cc1	129%	-42%	-16%	94%
O=C1CC(Sc2ncccn2)C(=O)N1c1ccccc1 (stereo not drawn)	.	6%	?	22%
COc1cc(OC)cc(C(=O)N[C@H](C(=O)OCC(=O)Nc2ccc(OC)c(OC)c2)C(C)C)c1	?	-2%	7%	-7%
CC(C)CC(COCc1ccc(Cl)cc1)N1CCN(C(=O)c2ccc(Cl)cc2Cl)CCC1=O (stereo not drawn)	10µM*	-53%	-11%	?
Cc1cc(C)nc(/N=C(\N)N2CCCCC2)n1	-8%	-1%	45µM*	?
Cc1ccc(S(=O)(=O)Cc2ccc(C(=O)O)o2)cc1	3%	15%	22µM*	.
Cc1ccc(SCC(=O)OCC(=O)N2CCN(C(=O)c3ccco3)CC2)c(C)c1	-1%	-2%	45µM*	-3%
CCN(CC)S(=O)(=O)c1ccc(/C=C/C(=O)NC2CCCCC2)cc1	?	1%	1%	4.7µM*
Cc1cc(C)c(OCC(=O)Nc2ccccc2N2CCOCC2)c(C)c1	12µM*	4%	-33%	-6%
COc1ccc(NC(=O)Cc2nnc(SCC(=O)Nc3ccccc3)n2C)cc1	10%	-2%	8%	174%
Cc1ccc(S(=O)(=O)Nc2ccc(-n3cnnn3)cc2)cc1	6%	0%	-12%	12µM*
COc1ccc(OC)c(CN2CCSCC2)c1	?	5%	-20%	-2%
COc1ccc(NC(=O)COc2ccc(N(C)S(=O)(=O)c3ccc(C)cc3)cc2)cc1	-24%	18%	0%	-27%
O=C(CSCc1ccco1)Nc1cc(C(F)(F)F)ccc1N1CCOCC1	?	-3%	22µM*	?
O=C(NCC1CCCO1)c1ccc(Oc2ccc([N+](=O)[O-])cc2Cl)cc1 (stereo not drawn)	-3%	-1%	.	35%[1.15 µM]
COc1cc2nc(SCc3ccc(Cl)cc3Cl)n(Cc3cccs3)c(=N)c2cc1OC	?	-8%	5%	13µM*
c1ccc(C[C@H]2CNCCN2CCc2cccc3ccccc23)cc1	?	-6%	-30%	?
CCOc1ccccc1C(=O)NC1CCNCC1	0%	0%	?	13µM*
CC1C(=O)N2CCCc3cc(S(=O)(=O)NCCc4ccccc4)cc1c32 (stereo not drawn)	-1%	-2%	2%	2.1µM*
